We go through 36 compounds from the supplement of paper PMC3484114.

± gives the standard deviation.

This assay deals with OVCAR-3-derived ovarian cancer stem-like cells (spheroids). Kind of assay: cell growth relative to untreated control; higher = more growth (less inhibition). Particulars: 2.29 µM; 96 h. The essentials:
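Percent growth was calculated against untreated wells once blanks were subtracted and Grubbs outliers removed. The cells were OVCAR-3 spheroid-derived stem-like cells, trypsinized and plated at 50,000 cells/mL in stem cell medium on ultra-low attachment 96-well plates for a 24 h preincubation. They were then exposed to compounds at 2.29 uM for 96 h at 37°C, 5% CO2, in 4 replicate wells, and viability was measured by TOX8 resazurin fluorescence (ex 560/em 590 nm) after 4 h.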

Consider `Cc1cc(C)c(NC(=O)/C=C/c2ccccc2)c(C)c1`, for which the cell growth turned out to be 89.7 ± 13%. To `Cc1cc(NC(=O)NC(=O)c2ccccc2NC(=O)CN)ccc1Oc1ncc(Br)cn1` belongs 49.8 ± 9%.

`O=C1C=CC(=O)c2c(O)c(N3CCN(CCOCCO)CC3)c(Br)c(O)c21` registered a cell growth of 18 ± 6.4%.

In turn, `N#CC(=S)Nc1ccc(Cl)c(Cl)c1` yielded a cell growth of 90.6 ± 12%. As for `COC(=O)C1(C)CCCC2(C)C3CCC4CC3(C=C4CO)CCC12` (stereo unspecified), the figure is 95.7 ± 14%; as for `COc1ccc(/C=C2\CCCc3ccccc3C2=O)cc1`, 54.4 ± 10%.

`Cc1ccc(Cl)c2c(N=Nc3ccccc3[N+](=O)[O-])c(O)[nH]c12`: the cell growth stood at 107 ± 34%.

Compound `CC(C)(C)C1CCC2(CC1)CCN(CCCN1CCOCC1)CC2` gave a cell growth of 119 ± 12%. Turning to `NC(N)=N/N=C(\c1ccc(Cl)cc1)C1CC1`, the cell growth came out at 200 ± 43%. The compound `CC(C)CC(NC(=O)OCc1ccccc1)C(=O)NC(Cc1ccccc1)C(=O)CCl` (stereo unspecified) had a cell growth of 92.9 ± 35%. As for `O=C1C(=O)c2ccccc2C(O)=C1CCCc1ccc(Oc2ccccc2)cc1`, the figure is 87.1 ± 37%.

Take `O=C1c2ccccc2C(=O)c2c(O)c(O)cc(O)c21`: the cell growth was found to be 25.5 ± 6.6%. Take `O=C(c1ccccc1)C1OC12C(=O)Nc1c(Cl)cc(Cl)cc12` (stereo unspecified): the cell growth worked out at 94.6 ± 19%.

`CCOC(=O)/C(=C/c1ccc(N(C)C)cc1)N(CC)CC` had a cell growth of 85 ± 9.3%. `CC(C)(C)[Si](C)(C)OCC1CCC(n2cnc3c(N)ncnc32)O1` (stereo unspecified) returned a cell growth of 111 ± 23%. In the case of `CCCCCCCC/C=C\CCCCCCCC(=O)O`, the cell growth came out at 124 ± 36%. To `CCN(CC)Cc1cc(N=Nc2c(O)ccc3c(N=Nc4ccc(O)c(CN(CC)CC)c4)c(O)ccc23)ccc1O` belongs 70.5 ± 21%. `COC(=O)c1ccccc1NC(=O)C(=O)CC(=O)c1ccccc1NC1=CC(=O)C(=O)c2ccccc21` came in with a cell growth of 65.5 ± 12%. In the case of `C/C=C(\CCC1NCCc2c1[nH]c1ccccc21)[Si](C)(C)C` (stereo unspecified), the cell growth was 86.5 ± 9.4%. To `COC(=O)[C@@]12OC[C@]34[C@H]([C@@H](O)[C@@H]1O)[C@@]1(C)CC(=O)C(O)=C(C)[C@@H]1C[C@H]3OC(=O)[C@H](OC(=O)C=C(C)C)[C@@H]24` belongs 18.5 ± 3.1%; to `Cc1ccc(NC(=O)c2cccc([N+](=O)[O-])c2O)c(C)c1`, 110 ± 19%. To `CC(=O)Oc1ccc(C(c2ccc(OC(C)=O)cc2)c2ccccn2)cc1` belongs 20.8 ± 5.2%; to `Cc1nc(-n2nc(-c3ccccc3)cc2-c2ccccc2)sc1C(=O)/C=C/c1ccc(Cl)c(Cl)c1`, 109 ± 25%.

`CC(Cc1ccccc1)NC1=NCCO1` (stereo unspecified): the cell growth was 88.1 ± 13%. As for `CCOC(=O)/N=C(\N)SCc1ccccc1`, the figure is 78.4 ± 11%; as for `CN(C)C(=S)/N=c1\ss/c(=N\C(=S)N(C)C)n1-c1ccc2c(c1)OCO2`, 76.4 ± 5.8%; as for `C[C@]12C=CC(=O)C=C1[C@@H](F)C[C@H]1[C@@H]3CC[C@](O)(C(=O)CO)[C@@]3(C)C[C@H](O)[C@@]12F`, 80 ± 22%. The compound `NC1=NCN([C@@H]2O[C@H](CO)[C@@H](O)[C@H]2O)C(=O)N1` came in with a cell growth of 85.8 ± 11%. To `CCOC(=O)C1=C(C)NC(=S)NC1c1ccccc1` (stereo unspecified) belongs 103 ± 12%. To `Nc1nc(Cl)nc2c1ncn2[C@H]1C[C@H](O)[C@@H](CO)O1` belongs 82.7 ± 17%; to `Nc1nc(SCc2ccccc2Cl)c2ncn(C3OC(CO)C(O)C3O)c2n1` (stereo unspecified), 177 ± 61%; to `CCN(CC)CCCNc1ncc(C)c2[nH]c3ccncc3c12`, 82.7 ± 8.6%.

Compound `CC[C@]1(O)C[C@@H]2CN(CCc3c([nH]c4ccccc34)[C@@](C(=O)OC)(c3cc4c(cc3OC)N(C)[C@H]3[C@@](O)(C(=O)OC)[C@H](OC(C)=O)[C@]5(CC)C=CCN6CC[C@]43[C@@H]65)C2)C1` had a cell growth of 49.1 ± 11%.

For `C[CH2][Ge]([CH2]C)([CH2]C)[O]C(=O)CCC(=O)[O][Ge]([CH2]C)([CH2]C)[CH2]C`, the cell growth is 110 ± 7.5%. To `Cc1[nH]c(=O)[nH]c(=O)c1/C=C/C(=O)NC(CO)CC(C)C` (stereo unspecified) belongs 94.2 ± 22%; to `Oc1[nH]c2ccccc2c1N=Nc1nc(-c2ccc(Br)cc2)cs1`, 81.5 ± 29%.
